Test results taken from PubChem BioAssay (Tox21).
Inconclusive results are not listed. Activity calls are given as the source filed them. Calls come from the whole dose curve; as a rule, active = well fitted cell-killing curve with a large enough effect in the repeat runs; inconclusive = weak or mixed curves; inactive = flat fitted curve, though single readings scatter.

Test: qHTS RealTime-Glo MT Cell Viability Assay in HepG2 cells - 16 hour (AID 1224885); note: nearly all actives have a fitted effect of over 50% in size
Conditions: RealTime-Glo luminescence; series mostly up to 76.8 µM; activity change, negative = cytotoxic: at the top concentration
How it was run: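 Cell number in HepG2 cultures estimated from NanoLuc luminescence generated by metabolic reduction of a prosubstrate by living cells. The homogeneous, nonlytic format allowed repeated reads at 0, 8, 16, 24, 32 and 40 h of compound exposure.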
% is set by controls: 0 for no effect and ±100 for the full control effect.

| SMILES | activity change, negative = cytotoxic |
| --- | --- |
| c1ccc(CNc2ncnc3c2ncn3C2CCCCO2)cc1 (configuration not stated) | -0.716% (inactive) |
| CC(C)(C)C1(CCc2ccc(Cl)cc2)CO1 (configuration not stated) | -12.1% (inactive) |
| O=C1OC[C@H](Cc2cccc(O)c2)[C@H]1Cc1cccc(O)c1 | -0.178% [at 35.3 µM] (inactive) |
| Nc1ccc(NC(=O)c2ccc(N)cc2)cc1 | 0.425% (inactive) |
| O=C(O)CCCc1c[nH]c2ccccc12 | 4.8% (inactive) |
| CC(C)(C)C(O)/C=C/c1ccc2c(c1)OCO2 (configuration not stated) | -0.315% [at 35.3 µM] (inactive) |
| C/C(C=O)=C\c1ccccc1 | 1.07% (inactive) |
| CCO[Si](C)(CCCOCC1CO1)OCC (configuration not stated) | 1.27% (inactive) |
| ClC1=C(Cl)C1(Cl)Cl | 0.0459% (inactive) |
| Nc1c(Cl)cc(Cl)cc1[N+](=O)[O-] | -11.3% (inactive) |
| COc1ccc(-c2cc(C(F)F)nn2-c2ccc(S(N)(=O)=O)cc2)cc1F | -14.6% [at 35.3 µM] (inactive) |
| COC(=O)Nc1nc2ccc(C(=O)C3CC3)cc2[nH]1 | -15.1% [at 35.3 µM] (inactive) |
| CCCCCCCC/C=C/C(=O)O | 6.94% [at 35.3 µM] (inactive) |
| CC(=O)N[C@@H](Cc1ccc(O)cc1)C(=O)O | -7.23% [at 35.3 µM] (inactive) |
| Cc1ccc(Nc2c(F)cccc2Cl)c(CC(=O)O)c1 | 12.3% [at 35.3 µM] (inactive) |
| CCCOC(=O)c1c(Cl)c(Cl)c(Cl)c(Cl)c1C(=O)OCCC | -4.81% (inactive) |
| COc1ccc(/C=C/C(=O)c2ccc(OC)cc2OC)cc1 | -12.4% [at 35.3 µM] (inactive) |
| Nc1ccc(N=Nc2ccc(N)cc2)cc1 | 0.332% [at 35.3 µM] (inactive) |
| CC1=C2[C@@H]([C@H](C)CC[C@H]2/C=C(\C)C(=O)O)[C@H](O)C1 | -0.243% (inactive) |
| CNCc1ccc(NC(=O)c2c[nH]c3c2C(=O)CCC3)cc1 | -9.24% (inactive) |
| O=C1CC[C@@H](C(=O)O)N1 | -0.654% [at 35.3 µM] (inactive) |
| CCCc1nc2c(C)cc(-c3nc4ccccc4n3C)cc2n1Cc1ccc(-c2ccccc2C(=O)O)cc1 | -16.5% [at 35.3 µM] (inactive) |
